Among all 140,000 compounds or so, about 300 (0.21%) were called active.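 Rule for the calls: active = z-score above 3 at both the 24 hr and the 30 hr optical density reads; inactive = the rest, inconclusive results apart.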 What follows is part of a selection rich in actives, with near analogues and random picks from the rest.
Assay: growth rescue of sdo1-depleted yeast, primary screen, S. cerevisiae, bone marrow failure model (AID 817);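 note: z-score against mean and SD of all compound wells on the same plate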
Details: S. cerevisiae sdo1-depleted JHY4D growth rescue, at 10 µM, stronger effect = higher value, pdr5 snq2 efflux-pump mutant strain
[1] = OD600, measured here: growth rescue at 24 h

Row | SMILES | z-score (OD600 30 h) | z-score [1]
1 | CC(=O)Nc1ccc(SCC(=O)Nc2ccccc2Oc2ccccc2)cc1 | -0.06 (inactive) | -0.09
2 | Cc1[nH]c2ccccc2c1C(=O)COC(=O)C(C)C | 0.17 (inactive) | -0.5
3 | COc1cc(/C=C/CO)cc(OC)c1O[C@@H]1O[C@H](CO)[C@@H](O)[C@H](O)[C@H]1O | 0.24 (inactive) | 0.99
4 | O=S(=O)(/N=C(/Nc1ccccn1)c1ccccc1)c1ccc(Cl)cc1 | 5.14 (active) | 4.98
5 | CCc1nnc(NC(=O)[C@@H](NC(=O)c2cccc(C)c2)C(C)C)s1 | 0.02 (inactive) | -0.75
6 | O=C(NNC1=NCCC1)c1cccc(S(=O)(=O)N2CCCCC2)c1 | 1.39 (inactive) | 1.17
7 | COCCn1c(=NC(=O)c2ccccc2[N+](=O)[O-])sc2cc(S(C)(=O)=O)ccc21 | -0.84 (inactive) | -0.91
8 | CC(=O)N1CCN(CC(=O)Nc2ccc(SC(F)F)cc2)CC1 | 1.61 (inactive) | 1.79
9 | COc1ccc(NC(=O)CC2C(=O)OCC3CCCCN32)cc1Cl (configuration not stated) | 0.14 (inactive) | -0.04
10 | C=CCN(c1ccc(C(=O)Nc2cc(C)cc(C)c2)cc1)S(C)(=O)=O | -0.5 (inactive) | -0.78
11 | Cc1cccc(C(=O)c2cccc(C)c2)c1 | -0.29 (inactive) | -0.6
12 | Cc1c(C(=O)NCCN2C(=O)S/C(=C\c3cccs3)C2=O)cccc1[N+](=O)[O-] | -0.51 (inactive) | -0.6
13 | O=C(Nc1ccccc1Cl)c1ccccc1S(=O)(=O)c1ccccc1[N+](=O)[O-] | 0.14 (inactive) | 0.15
14 | Cc1sc2ncnc(Sc3nc4ccccc4s3)c2c1C | 0.02 (inactive) | -0.34
15 | CCOc1ccc(NC(=S)N2CCC(N(C)CC3CCCO3)CC2)cc1 (configuration not stated) | 0.68 (inactive) | 1.31
16 | O=c1c2sccc2nc(SCc2cc(=O)n3ccccc3n2)n1-c1ccc(Br)cc1 | -0.28 (inactive) | 0.04
17 | Cc1ccc(Sc2ccncc2S(N)(=O)=O)cc1 | 1.59 (inactive) | 0.76
18 | COc1cc(OC)nc(S(C)(=O)=O)n1 | 3.91 (active) | 4.26
19 | CCCCNC(=O)CSc1nc2ccc(NC(=O)CSc3nnc(N)s3)cc2s1 | 0.08 (inactive) | -0.52
20 | O=C(NC(=S)NC1CCSC1=O)c1ccccc1F (configuration not stated) | 1.34 (inactive) | 0.37
21 | COc1ccc(C2Nc3ccccc3C(=O)N2c2ccc(Cl)cc2)cc1Cn1cc([N+](=O)[O-])cn1 (configuration not stated) | -0.41 (inactive) | -0.21
22 | COc1ccccc1-n1c(C)nc2cc(C(=O)NCc3ccc4c(c3)OCO4)ccc21 | -0.72 (inactive) | -1.61
23 | CCOC(=O)C1=C(C)Nc2nc3ccccc3n2C1c1cccs1 (configuration not stated) | -0.33 (inactive) | 0.25
24 | COc1cccc(NC(=O)C(Sc2nc3ccccc3c(=O)n2CC(C)C)c2ccccc2)c1 (configuration not stated) | -1.02 (inactive) | -0.31
25 | c1ccc(C2CNCc3c2ccc2ccccc32)cc1 (configuration not stated) | -0.88 (inactive) | -1.37
26 | O=S(=O)(NCC1CCCO1)c1cnc(Cl)c(Cl)c1 (configuration not stated) | 1.1 (inactive) | 0.93
